Most compounds without a hit are left out; they make up all but 4.5% or so of the library.
PfHsp40 rescue: restores yeast growth despite PfHsp40 toxicity | S. cerevisiae expressing PfHsp40, growth rescue, ATP luminescence | growth rescue, % at 12.5 µM | 340,000 tested, 0.68% active | AID 504582; in the data active = growth rescue above about 28%, passing the limit was not always enough;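 note: yeast W303a lacking pdr1 and pdr3 grown in galactose medium; growth measured after three days at 30 °C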
Mtb FBA inh: Mtb fructose-bisphosphate aldolase inhibition; P9WQA3; purified M. tuberculosis FBA, fluorescence read-out; inhibition, % at 1 µM; 360,000 tested, 2.3% active; AID 588726; in the data active = inhibition above about 27%;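 note: 0% = vehicle and 100% = reference inhibitor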
Target sequence (P9WQA3 whole entry, looked up): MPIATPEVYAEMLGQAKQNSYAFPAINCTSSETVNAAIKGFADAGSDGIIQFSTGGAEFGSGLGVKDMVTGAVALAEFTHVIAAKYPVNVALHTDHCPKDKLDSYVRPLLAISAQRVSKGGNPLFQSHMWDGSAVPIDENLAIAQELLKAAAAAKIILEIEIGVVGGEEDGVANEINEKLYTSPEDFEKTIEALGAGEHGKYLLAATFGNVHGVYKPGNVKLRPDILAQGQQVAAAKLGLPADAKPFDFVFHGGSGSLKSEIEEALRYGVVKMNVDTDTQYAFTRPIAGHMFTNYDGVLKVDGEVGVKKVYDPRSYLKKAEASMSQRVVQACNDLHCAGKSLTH
BJeLR viability: kills HRASV12-expressing BJeLR cells | AID 1554 | BJeLR (HRASV12) viability, CellTiter-Glo ATP luminescence, 48 h | 300,000 tested, 0.17% active | inhibition, % (concentration not given with the values); in the data active = inhibition above about 50%
GDH-TPI counter: GDH-TPI coupled enzyme inhibition counter-screen; GDH-TPI coupled enzyme counterscreen, NADH absorbance; inhibition, % at 4.8 µM; 360,000 tested, 1.2% active; AID 588335; in the data active = inhibition above about 30%;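 note: 0% = DMSO wells and 100% = wells lacking the enzyme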
PrP UTR inh: inhibition of PrP 5' UTR reporter expression; cell-based PrP 5' UTR mRNA reporter, plate reader; inhibition, % (no concentration beside the values); 340,000 tested, 0.35% active; AID 488862; in the data active = inhibition above about 52%; note: 0 = median of the neutral control wells
PrPC surface inh: inhibitors of human cell surface prion protein PrPC. P04156. inhibition, % at 13.8 µM. 370,000 tested, 0.43% active. TR-FRET read-out; in the data active = inhibition above about 24%; note: 0% = median of the test wells and 100% = reference compound wells
* = called active by the depositor; / = no result given; + = active, no number.

SMILES | PfHsp40 rescue | Mtb FBA inh | BJeLR viability | GDH-TPI counter | PrP UTR inh | PrPC surface inh
O=C(O)c1cccc(Cn2c(Cl)c(/C=N/NC(=O)c3cccc(O)c3)sc2=O)c1 | 0.2 | 4.2 | 10.8 | 49.8* | -19.7 | -2.5
Nc1nc(NCc2ccco2)nc(NCCO)c1[N+](=O)[O-] | -0.4 | -4.8 | -2.2 | 31.7* | -13.5 | -6.8
CCOC(=O)c1cnn2c(C)cc(-c3ccc(F)cc3)nc12 | 0.0 | 60.4* | 6.4 | 13.4 | -73.7 | -6.2
CCc1cc2c(=O)n(-c3ccccc3)c(=S)[nH]c2s1 | -1.2 | 1.6 | -4.6 | 32.3* | / | -0.1
N/C(=N\OC(=O)c1cccc2ccccc12)c1ccccn1 | -0.9 | 15.3 | 2.5 | 18.6 | -61.4 | -0.9
COC(=O)c1cc(S(=O)(=O)N2CCCN(C(C)=O)CC2)cn1C | / | / | / | / | / | 9.0
O=C(NCCCN1CCN(c2ccc(F)cc2)CC1)NCc1ccccc1 | / | / | / | / | / | 5.6
CCOc1ccc(C2=Nn3c(nnc3-c3ccco3)SC2)cc1 | 0.1 | -1.3 | 2.2 | 18.3 | -3.7 | -3.8
CCCCCCCCN1C(=O)[C@@H](CC(=O)NCc2cccc3ccccc23)C[C@@]2(C(=O)OC)C1=C[C@H](COCc1ccccc1)O[C@@H]2C | / | / | / | / | / | 0.8
CCCSc1nc(N)c2c3c(sc2n1)CN(C)CC3 | -1.4 | 40.6* | 9.4 | 27.0 | 3.2 | /
COc1ccc(C(=O)N2CCCC(C(=O)N3CCCCCC3)C2)cc1 (centres undefined) | 0.4 | -0.5 | 1.7 | -7.7 | -30.6 | 1.2
COc1ccc(NC(=O)C2CCCN(S(=O)(=O)c3ccc4c(c3)CCCN4C(C)=O)C2)cc1 (centres undefined) | 0.1 | 1.0 | -1.9 | 5.2 | -11.6 | 1.8
Cc1occc1C(=O)N/N=C/c1ccc(-c2ccccc2)cc1 | -0.7 | 0.9 | 61.7* | 18.4 | -57.0 | 13.1
Cc1cccn2c(=O)c3cc(C(=O)NCc4ccc(F)cc4)c(=N)n(CC4CCCO4)c3nc12 (centres undefined) | 1.2 | + | -4.2 | 0.4 | -12.4 | -35.2
O=C(NC(=S)/C(=C1\CCCCCN1)[N+](=O)[O-])c1ccccc1 | 1.2 | -0.9 | / | 21.4 | 58.8* | /
Clc1cccc(-c2cccc3nccn23)c1 | / | + | / | 15.6 | / | 2.8
C=CCSc1nc(N)c(C(=O)Nc2ccccc2OC)cc1C(=O)Nc1ccccc1 | -0.2 | 2.5 | 0.7 | 37.3* | -6.1 | -8.2
CC1(C2CC2)NC(=O)N(CC(=O)Nc2ccccc2F)C1=O (centres undefined) | -0.1 | 4.7 | / | 9.8 | -26.8 | -7.6
Cc1cccc(Nc2nc(N)c(C#N)c(CC#N)c2C#N)c1 | -0.5 | -0.4 | 0.6 | 64.2* | -15.4 | 9.4
COc1ccccc1NC(=S)NNC(=O)c1ccncc1 | -0.5 | -0.8 | 0.6 | 18.2 | -12.9 | -1.3
Nc1ccc(-c2cc3ccccc3oc2=O)cc1 | -0.6 | -0.4 | 6.7 | 16.1 | 84.7* | -24.2
Cc1ccc(NC(=O)c2ccc(CS(=O)(=O)Cc3ccccc3C)o2)c(C)c1 | / | / | / | / | / | 3.8
Nc1nc(N)nc(-c2ccc(Oc3ccccc3)cc2)n1 | -0.5 | 2.6 | -5.0 | 6.0 | -26.6 | 1.8
COc1ccc(C(=O)NC(=S)NCc2ccco2)cc1Br | 0.4 | -1.6 | 1.5 | 4.1 | -4.2 | 5.0
Cc1ccc2c(c1)c1c(c(=O)n(-c3ccccc3C)c(=O)n1CC(=O)NCC1CCCO1)n2C (centres undefined) | 1.1 | + | -2.9 | -2.5 | -5.1 | -1.6
SMILES | PfHsp40 rescue | Mtb FBA inh | BJeLR viability | GDH-TPI counter | PrP UTR inh | PrPC surface inh
Cc1ccccc1C(=O)NNC(=S)NC(=O)c1ccccc1 | 169.4* | 0.3 | -3.7 | 6.6 | -2.8 | 3.2
COc1ccc(CCNC(=O)c2cnc3scc(C)n3c2=O)cc1OC | 0.0 | 4.6 | 2.9 | 32.9* | -42.1 | 9.0
O=C(Nc1nc2c(F)cccc2s1)c1ccco1 | 1.2 | 5.9 | 14.0 | 35.6* | -81.4 | -4.8
CCc1ccccc1NC(=S)N(CCCN(C)C)Cc1cc2cc3c(cc2[nH]c1=O)OCO3 | 0.3 | 23.3 | -1.7 | 15.5 | -23.7 | -5.0
Cc1[nH]n(-c2ccccc2)c(=O)c1C(=O)c1ccc(Cl)cc1 | 96.5* | -2.4 | 7.2 | 12.3 | -7.9 | -0.9
COc1ccc(C2CCC3(CCC(=O)N3CCO)CC2)cc1 (centres undefined) | / | / | / | / | / | -0.3
C[C@H]1C2CC(OC(=O)Nc3cccc(F)c3)C(C2)[C@H]2CCCCN21 (some centres undefined) | / | / | / | / | / | -7.9
COc1ccc(/C=C(\NC(=O)c2ccco2)C(=O)Nc2ccc(C(C)=O)cc2)cc1 | -2.1 | -2.1 | / | 33.2* | -7.5 | -3.2
CCc1cc(=O)oc2cc(C)c(CN3CCCC3)c(O)c12 | 1.4 | -1.2 | -9.8 | 20.5 | -16.0 | 1.0
O=C(O)c1ccc(/C=N/NC(=O)c2cc3c(ccc4ccccc43)o2)cc1 | -0.8 | -1.8 | 18.5 | 57.3* | -16.2 | 6.3
Cc1cc(=O)oc2c(C)c(OCC(=O)N3C[C@H]4C[C@@H](C3)c3cccc(=O)n3C4)ccc12 | -1.0 | 4.3 | -3.7 | 4.9 | -22.7 | 6.4
CCOc1ccc(S(=O)(=O)Nc2cc(SCC(=O)O)c(O)c3ccccc23)cc1 | 1.0 | 1.8 | 5.2 | 9.4 | -3.2 | -18.7
COc1ccc(NC(=O)c2ccc(-c3ccc(C(C)=O)cc3)o2)cn1 | 1.1 | 19.2 | / | 31.8* | -17.0 | -0.9
Cc1cc(C)nc(NC(=O)CSc2nc3cc(Cl)ccc3s2)n1 | 66.1* | 1.7 | -7.9 | 1.5 | -40.9 | -2.9
O=C(c1ccccc1)c1cnc(Nc2ccccc2Cl)s1 | -0.8 | 0.8 | 1.2 | 30.8* | -64.6 | /
CCCOc1ccc2c(C)c(CC(=O)OC)c(=O)oc2c1 | 0.4 | 121.0* | 3.7 | 24.4 | -42.7 | 2.6
CC1=C(C)/C(=N\OS(=O)(=O)c2ccc(C)cc2)C=CC1=O | 424.4* | -0.3 | / | 9.4 | -22.3 | 0.7
CS(=O)(=O)c1sc2nc(-c3cccs3)cc(-c3ccccc3)c2c1N | 0.4 | 15.1 | -10.7 | 31.4* | 2.5 | 0.9
O=C(NNC(=O)C1CCN(S(=O)(=O)c2ccc(Cl)cc2)CC1)c1ccc(Cl)cc1 | -0.1 | 9.0 | -5.0 | 6.3 | 8.2 | 3.3
Cc1ccc(C(=O)OCC(=O)c2cc(C)n(CC3CCCO3)c2C)cc1 (centres undefined) | -1.4 | -2.0 | -11.7 | -1.6 | -28.8 | 1.4
C#CCNC(=O)C[C@@H]1C[C@@]2(C(=O)OCC)CCC=C2N(CCC2=CCCCC2)C1=O | / | / | / | / | / | -0.9
Cc1ccc(/C=N/Nc2cc(C)nc(N3CCOCC3)n2)cc1 | 0.3 | -2.2 | 3.9 | 31.3* | -17.1 | 2.3
COc1cc([C@H]2c3[nH]c4ccccc4c3C[C@H]3C(=O)N4[C@@H](c5cc(OC)c(OC)c(OC)c5)c5[nH]c6ccccc6c5C[C@H]4C(=O)N23)cc(OC)c1OC | 0.1 | 3.0 | 82.7* | 3.2 | -5.0 | /
CCn1c(=O)c(C(=O)NCCCc2ccccc2)c(O)c2ccccc21 | 9.2 | 3.6 | -1.0 | -11.1 | -13.6 | 1.1
CCCCNS(=O)(=O)CC1NCc2cc(OC)ccc21 (centres undefined) | / | / | / | / | / | -3.0
O=C(CN1CCCC1)N/N=C/c1c(O)ccc2ccccc12 | 52.5* | -0.5 | 10.6 | 7.7 | 28.4 | 2.6
CCCCC[n+]1ccn(-c2nc3ccccc3nc2[N-]S(=O)(=O)c2ccccc2)c1 | -0.1 | 19.9 | -4.4 | 6.9 | -11.5 | -11.9
COc1ccc(/C=N/NC(=O)c2cc(-c3ccc(C)cc3C)nc3ccccc23)cc1COC(C)=O | 0.5 | 5.0 | -2.9 | 34.7* | 11.0 | -1.4

Assay outcomes (PubChem)
